Source: PubChem
Shown are actives, neighbours in structure and some others; about 10% of the full set was active somewhere.
KB-V1 cytotox – KB-V1 MDR subline cytotoxicity | KB-V1 MDR cells viability, CellTiter-Glo, 72 h | Potency, µM (series often up to 46.1 µM), most hits filed as cytotoxic | hit rate 3.4% among 400,000 | AID 1347076; note: % is set by controls: 0 for no effect and ±100 for the full control effect; nearly all actives have a fitted effect of over 60% in size
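Cells of the MDR subline KB-V1 are plated, dosed with compound at multiple concentrations, and incubated 72 h at 37 degrees C; CellTiter-Glo is then added and luminescence read after 10 min.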
VP16 counter – inhibits Gal4-VP16 luciferase reporter, ROR gamma counter-screen. Drosophila S2 Gal4-VP16 UAS-luciferase, luminescence, 20 h. Potency, µM (highest dose often 53.6 µM), for the others: at the top dose activity, negative = inhibition, hits mostly inhibitors. hit rate 3.5% among 310,000;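 note: Gal4-VP16 expression switched on by copper sulfate through the metallothionein promoter; % is set by controls: 0 for no effect and ±100 for the full control effect; nearly all actives have a fitted effect of over 50% in size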
MCF10A rerep – inducers of DNA re-replication in MCF 10A breast cells; MCF 10A DNA re-replication, Hoechst nuclear intensity, 48 h; Potency, µM (doses to about 46.1 µM), for inactives: top-dose activity, positive = re-replication, usual class: activators; hit rate 2.9% among 350,000; AID 624296; note: % of control where 0% means no effect; nearly all actives have a fitted effect of over 50% in size
RORgamma inh – blocks mouse ROR gamma transcriptional activity; Drosophila S2 Gal4-RORgamma UAS-luciferase reporter, 20 h; Potency, µM (highest dose often 53.6 µM), for the others: at the highest dose activity change, negative = inhibition, most hits filed as inhibitors; hit rate 5.4% among 310,000; AID 2551; note: % is set by controls: 0 for no effect and ±100 for the full control effect; nearly all actives have a fitted effect of over 60% in size
Target sequence (P51450 whole entry, looked up, the tested form may be a part): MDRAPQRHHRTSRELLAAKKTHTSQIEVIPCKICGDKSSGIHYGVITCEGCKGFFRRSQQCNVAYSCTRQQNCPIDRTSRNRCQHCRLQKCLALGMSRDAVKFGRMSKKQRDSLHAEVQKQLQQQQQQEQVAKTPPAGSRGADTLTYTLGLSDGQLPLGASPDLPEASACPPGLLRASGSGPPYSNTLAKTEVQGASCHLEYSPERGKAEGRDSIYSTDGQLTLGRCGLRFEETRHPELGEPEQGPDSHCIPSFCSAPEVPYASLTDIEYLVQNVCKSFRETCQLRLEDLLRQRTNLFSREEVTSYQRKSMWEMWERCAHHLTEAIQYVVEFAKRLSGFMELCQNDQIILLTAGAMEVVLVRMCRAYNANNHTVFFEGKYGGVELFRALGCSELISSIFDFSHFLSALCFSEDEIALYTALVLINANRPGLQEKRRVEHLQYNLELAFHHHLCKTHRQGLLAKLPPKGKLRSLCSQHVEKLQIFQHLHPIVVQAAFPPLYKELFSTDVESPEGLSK
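Drosophila S2 cells stably expressing Gal4-DBD/mouse RORγ fusion under metallothionein promoter plus UAS-luciferase; compound 1 h, then 700 uM CuSO4 induction for 20 h at ambient temperature; inhibition read as reduced luminescence.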
KB-3-1 cytotox – kills parental KB-3-1 adenocarcinoma cells | hit rate 1.4% among 400,000 | KB-3-1 viability, CellTiter-Glo ATP luminescence, 72 h | AID 1347075 | Potency, µM (top dose mostly 46.1 µM), hits mostly cytotoxic; note: % is set by controls: 0 for no effect and ±100 for the full control effect; nearly all actives have a fitted effect of over 60% in size
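Multi-concentration cytotoxicity screen in KB-3-1 cells grown in DMEM lacking phenol red with 10% FBS. After 72 h at 37 °C with compound, ATP-dependent luminescence was recorded.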
SW480 rereplic – inducers of DNA re-replication in SW480 colon cancer cells; SW480 DNA re-replication, Hoechst DNA content imaging, 48 h; Potency, µM (titrated, usually from 46.1 µM), without a hit: at the highest dose re-replication activation, most hits filed as activators; hit rate 1.8% among 340,000; AID 624297; note: % of control where 0% means no effect; nearly all actives have a fitted effect of over 55% in size
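Cells (250 per well) received 23 nL compound or DMSO by pin tool and were kept 48 hr at 37 C, 5% CO2. Nuclei were then stained with Hoechst for 40 min and scanned for DNA content.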
* hit, by the source's call; i = inactive; ? = inconclusive; / = not tested or not shown; [ ] = dose if it differs, or a comment. Calls come from the whole dose curve; as a rule, active = well fitted curve in the direction sought with a large enough effect; inconclusive = small, poorly fitted or top-dose-only effect, or another doubt; inactive = no such curve, though single readings can be large; an effect the other way counts as inactive or inconclusive. Potency is the fitted concentration of half-maximal effect.

SMILES	KB-V1 cytotox	VP16 counter	MCF10A rerep	RORgamma inh	KB-3-1 cytotox	SW480 rereplic
CCOC(=O)C1=C(C)OC(N)=C(C#N)C1c1ccccc1 (centres undefined)	i	-12%	-6%	-3%	i	-3%
Cc1ccc(C(=O)OCC(=O)N(Cc2ccccc2)C(C)C)cc1C	21µM*	/	-2%	/	i	2%
CC(NC(=S)Nc1cccc(C(F)(F)F)c1)C(C)(C)C (centres undefined)	i	10µM*	3%	3.2µM*	i	?
CCC[C@@H]1C[C@@]1(CCC)[C@@H](NC(=O)Oc1ccccc1)c1ccc(C(=O)OC)cc1	/	-1%	/	-16%	/	/
COc1c(C)cc(Br)cc1C(=O)Nc1ccc(Cc2ccncc2)cc1	i	?	16µM*	?	i	?
O=C(NC1CCCCCC1)C1CCN(C(=O)N2CCOc3ccccc32)CC1	i	/	/	/	i	/
NS(=O)(=O)c1ccc(N2N=C(c3ccccc3)CC2c2ccccc2Cl)cc1 (centres undefined)	i	/	3.3µM*	/	i	4.6µM*
CCOC(=O)N1CCN(C(C(=O)NC2CCCC2)C(C)C)CC1 (centres undefined)	i	/	/	/	i	/
COc1cc2c(cc1NC(=O)COC(=O)[C@@H](NS(=O)(=O)c1cccc(Cl)c1)C(C)C)oc1ccccc12	23µM*	11µM*	7%	13µM*	i	15%
Cc1ccc2c(c1)/C(=N/OS(=O)(=O)c1ccccc1)CCS2	?	/	-179%[0.0737 µM]	/	i	-4%
CCN(CC)S(=O)(=O)c1ccc(N2CCOCC2)c(NC(=O)c2cc3ccccc3o2)c1	i	/	/	/	i	/
CCOc1ccc(C(=O)Nc2ccc(Cc3ccncc3)cc2)cc1Br	i	3%	?	8%	?	16µM*
Cc1ccsc1/C=N/NC(=S)NCc1ccccc1	?	-76%	17%	0.022µM*	i	-1%
Cc1ccc(C2(C)NC(=O)N(CC(=O)c3ccc(Cl)s3)C2=O)cc1 (centres undefined)	21µM*	0%	0%	27%	i	-3%
CCOc1cc(NC(=S)NCC2CCCO2)c(OCC)cc1NC(=O)c1ccc(OC)cc1 (centres undefined)	i	10µM*	-3%	11µM*	i	-7%
Cc1ccc(/C=N/NC(=O)C(C)Oc2cccc3ccccc23)o1 (centres undefined)	i	?	2%	16µM*	i	6%
O=C1C=CC(=O)N1c1ccc2c(c1)Cc1cc(F)ccc1-2	i	/	?	/	i	?
O=C1CCCc2c1cc(-c1ccccc1)n2-c1ccc(O)cc1	i	2%	?	-17%	i	-15%
Cc1ccc(CNCc2ccccc2Cl)s1	i	/	/	/	i	/
CC1S/C(=N/N=C/c2ccco2)NC1=O (centres undefined)	i	?	7%	11µM*	i	2%
COc1ccc(Oc2nc(-c3ccccn3)nc3ccccc23)cc1	?	2.5µM*	2%	0.4µM*	?	?
Cc1cc(C)nc(N/C=C(\C#N)C(=O)c2cccc(CSc3ccccc3)c2)n1	i	/	/	/	i	/
FC(F)(Cl)c1nnc2ccc(Cl)nn12	?	-13%	?	-28%	6.5µM*	?
O=C(Nc1ccc2c(c1)OCCO2)c1cccc(C(=O)Nc2ccc3c(c2)OCCO3)c1	i	11%	1%	-13%	i	-6%
O=C(CSc1nnc(-c2c[nH]c3ccccc23)o1)N(Cc1ccccc1)c1ccc(F)cc1	12µM*	-8%	12%	?	i	-8%
SMILES	KB-V1 cytotox	VP16 counter	MCF10A rerep	RORgamma inh	KB-3-1 cytotox	SW480 rereplic
CCOc1ccc2nc(NCCCNC(=O)c3cc(OC)c(OC)c(OC)c3)c(C#N)cc2c1	i	1%	?	-4%	i	10µM*
CCOC(=O)C1CCCN(C(=O)c2cc(C)n(C(C)(C)C)n2)CC1 (centres undefined)	i	/	/	/	i	/
CCN(CC)C(=S)Sc1c(-c2ccccc2)c2cc(Cl)ccc2[nH]c1=O	?	7.9µM*	?	8.9µM*	?	6%
CCCN(Cc1ccccc1)C(=S)Nc1ccc(C(C)=O)cc1	i	10µM*	?	4.5µM*	i	23%[1.84 µM]
CCCCCC(=O)NNC(=S)NC(=O)c1cccc([N+](=O)[O-])c1	?	5µM*	7%	3.5µM*	?	-12%
COc1cc(C(=O)NC(=S)N2CCCCCC2)cc(OC)c1OC	i	2.8µM*	-3%	0.89µM*	i	13%
Clc1ccc(C(c2ccccc2)c2c[nH]c3ccccc23)s1 (centres undefined)	i	/	/	/	?	/
C#CCN1CCc2onc(-c3ccc(Br)cc3)c2C1=O	18µM*	/	/	/	?	/
CCN1C(C)=C(C(=O)OC(C)C)C(c2ccccc2Cl)C(C(=O)O)=C1C(=O)O (centres undefined)	/	-12%	/	?	/	/
CSc1ccc(C2NC(=O)c3ccccc3N2)cc1 (centres undefined)	?	/	16µM*	/	?	9.2µM*
CC(NC(=O)CN1C(=O)NC2(CCCCCCC2)C1=O)c1ccccc1 (centres undefined)	23µM*	/	-3%	/	i	-1%
Cc1ccc2nc(N(CCCN(C)C)C(=O)c3ccc(S(=O)(=O)N4CCc5ccccc5C4)cc3)sc2c1	21µM*	13µM*	5.2µM*	10µM*	?	?
Cc1ccc(C(C)C)cc1OCC(=O)NCCCn1ccnc1	i	/	1.5µM*	/	i	17%
Cc1ccc(CN2COc3c(Cl)cc4c(-c5ccccc5)cc(=O)oc4c3C2)cc1	i	/	/	/	i	/
Cc1cc(C)nc(Nc2n[nH]c(-c3ccccc3C)n2)n1	i	-6%	17%	?	i	-12%
COc1cc(C2CC(=O)Nc3c2c(=O)n(C)c(=O)n3C)cc(OC)c1OC (centres undefined)	i	/	/	/	i	/
C(=N/Nc1nc(-c2ccccc2)cc(-c2ccccc2)n1)/c1cccnc1	?	?	?	?	?	-8%
Cc1cc(C)nc(Nc2n[nH]c(-c3ccc(C(C)(C)C)cc3)n2)n1	?	5%	2%	10µM*	?	-3%
